Experimental findings from PubChem BioAssay (NCATS) are described below.

Values joined by “and” are separate entries in the source; they are usually repeats but may differ in a detail not shown here. Equal values may be shown once. Records with an inconclusive call do not appear. Where a call stands in place of a potency, no number is given. A number with no mark means an inactive call. Active and inactive are the calls of the source. Unless noted, the call rests on the fitted dose curve; in most records, active means well fitted curve in the direction sought with a large enough effect; inconclusive means small, poorly fitted or top-dose-only effect, or another doubt; inactive means no such curve, though single readings can be large; an effect the other way counts as inactive or inconclusive.

The nature of assay [1]: qHTS for Inhibitors of Ubiquitin-specific Protease USP2a Using CHOP2 as the Reporter: K633 Counterscreen (AID 652168). The settings on record: No-enzyme DiUb K48 IQF substrate fluorescence interference, kinetic; series mostly up to 57.5 µM. The method in brief:
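Detection-system control: fluorescence of K48-linked DiUb-4IQF substrate (100 nM as added) tracked over time, Ex 525/Em 598, with pinned compounds and no enzyme, in pH 8 Tris buffer containing beta-mercaptoethanol and 0.05% Chaps.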

The nature of assay [2]: qHTS for Inhibitors of Ubiquitin-specific Protease USP2a Using CHOP2 as the Reporter: Cytotox Assay (AID 652170). Further: nearly all actives have a fitted effect of over 70% in size. Further: potency means the concentration at half of the fitted maximal effect. The settings on record: HCT116 viability, CellTiter-Glo luminescence, 72 h; series mostly up to 46.1 µM. The method in brief:
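Cytotoxicity read as ATP luminescence (CellTiter-Glo) after 72 hr compound treatment at 37 deg C. Cells: HCT116, 600/well in DMEM plus 10% FBS. Normalization between DMSO-treated cells and cell-free wells.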

Assay [3] concerns the target Ubiquitin carboxyl-terminal hydrolase 2 (Homo sapiens) (UniProt O75604). The assay can be described thus: qHTS for Inhibitors of Ubiquitin-specific Protease USP2a Using CHOP2 as the Reporter: K484 Substrate (AID 652173).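 Further: cleavage of internally quenched K48 di-ubiquitin substrate measured as rising fluorescence over time; potency means the concentration at half of the fitted maximal effect; nearly all actives have a fitted effect of over 70% in size.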 The settings on record: USP2 cleavage of DiUb K48 IQF substrate, fluorescence; series mostly up to 57.5 µM. The method in brief: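 Kinetic fluorescence (Ex 525/Em 598) tracked cleavage of an internally quenched K48 di-ubiquitin substrate, added as a 100 nM solution. The enzyme was added as a 5 nM USP2 solution before compound pinning, with no-enzyme controls. Buffer: Tris pH 8, beta-mercaptoethanol, CHAPS.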
(Quantitative high-throughput screening tests each substance at several concentrations.)

Assay [4] is described as follows: qHTS assay for small molecule agonists of the antioxidant response element (ARE) signaling pathway (AID 651741; active means well fitted activation curve with a large enough effect in the signal ratio; the % refers to the signal ratio). The settings on record: HepG2 ARE-bla reporter, beta-lactamase FRET ratio, 16 h; series mostly up to 96 µM. The method in brief: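 HepG2 ARE-bla reporter cells, 2,000/well; 5 h settle at 37 C/5% CO2; compound pin transfer (23 nL, DMSO); 16 h at 37 C; LiveBLAzer B/G FRET substrate, 2 h RT; fluorescence intensity read.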

Assay [5] can be described thus: qHTS assay for small molecule activators of the p53 signaling pathway (AID 651743; active means well fitted activation curve with a large enough effect in the signal ratio, not every such curve was filed as active; the % refers to the signal ratio). The settings on record: HCT-116 p53RE-bla, beta-lactamase FRET ratio, 16 h; activation: stronger effect = higher value. The essentials:
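Reporter: beta-lactamase driven by p53 response elements, stably integrated in HCT-116 cells. Cells seeded at 4,000/well, 5 h preincubation, compound (DMSO) 16 h at 37 C; B/G FRET substrate 2 h RT; fluorescence intensity read.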

A short description of assay [6]: qHTS assay for cell viability of HEK293 cells (AID 743288). Further: nearly all actives have a fitted effect of over 50% in size. The settings on record: ATP luminescence (CellTiter-Glo), 18 h; max response: stronger effect = lower value. The essentials:
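HEK293, 18 h, 37 C, ATP luminescence. Cells at 2,000/well were allowed at least 5 h to settle before dosing; CellTiter-Glo developed 30 min at RT.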

Chain of Ubiquitin carboxyl-terminal hydrolase 2 (Homo sapiens) (O75604 whole entry, looked up): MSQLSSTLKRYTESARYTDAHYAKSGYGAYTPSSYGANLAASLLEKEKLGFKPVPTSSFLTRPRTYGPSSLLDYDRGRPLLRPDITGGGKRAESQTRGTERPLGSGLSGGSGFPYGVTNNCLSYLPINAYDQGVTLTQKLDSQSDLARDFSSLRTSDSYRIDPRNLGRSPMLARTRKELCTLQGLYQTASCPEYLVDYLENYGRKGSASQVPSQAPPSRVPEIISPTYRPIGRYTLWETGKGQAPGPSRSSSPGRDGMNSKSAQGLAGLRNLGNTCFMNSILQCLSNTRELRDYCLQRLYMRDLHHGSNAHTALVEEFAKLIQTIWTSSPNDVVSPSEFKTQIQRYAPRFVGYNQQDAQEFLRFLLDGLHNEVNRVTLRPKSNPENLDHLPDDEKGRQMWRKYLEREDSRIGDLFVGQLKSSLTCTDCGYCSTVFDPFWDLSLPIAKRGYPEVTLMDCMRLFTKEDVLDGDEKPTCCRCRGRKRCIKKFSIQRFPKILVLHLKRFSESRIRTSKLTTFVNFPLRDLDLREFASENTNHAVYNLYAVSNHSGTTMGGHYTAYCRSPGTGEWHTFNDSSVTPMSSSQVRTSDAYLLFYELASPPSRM

For the molecule `Cc1ccc(S(=O)(=O)Nc2cnccc2C(=O)Nc2nc(-c3ccccc3)cs2)cc1`, in assay [1], the outcome was inactive. Moreover, the Potency is 18.7 µM (active) in assay [2]; 2.17 µM (active) and 1.72 µM (active) in assay [3].
Turning to `Cc1ccc(S(=O)(=O)Nc2cnccc2C(=O)Nc2nc(-c3cccnc3)cs2)cc1`, the result in assay [1] was inactive. Further, the Potency entry in assay [2] was “inactive”. The Potency in assay [3] is 13.7 µM (active).
Consider `CCCCCCCC1CCC(=O)O1` (stereo not drawn), for which the Potency entry in assay [4] was “inactive”. Besides, in assay [5], the activation was -2.71%. Besides, the max response in assay [6] is -3.73%.
As to `Cc1ccc(S(=O)(=O)Nc2cnccc2C(=O)Nc2nc3ccccc3s2)cc1`, in assay [1], the result was inactive. Further, the Potency entry in assay [2] is “inactive”. For the same molecule, the Potency in assay [3] is 3.43 µM (active).
Regarding `Cc1ccc(S(=O)(=O)Nc2cnccc2C(=O)Nc2nc(-c3cc4ccccc4o3)cs2)cc1`, in assay [1], the molecule was called inactive. Also, in assay [3], the Potency was 1.93 µM (active).
Take `Cc1ccc(-c2csc(NC(=O)c3ccncc3NS(=O)(=O)c3ccc(C)cc3)n2)cc1`: the molecule was classed as inactive in assay [1]. Besides, the Potency is 14.8 µM (active) in assay [2] and 1.22 µM (active) in assay [3].
Taken in the same sequence, the figures for `N#Cc1ccccc1S(=O)(=O)Nc1cnccc1C(=O)Nc1nc(-c2ccccc2)cs1` were “inactive”, “inactive” and 7.69 µM (active).
As to `Cc1ccc(S(=O)(=O)Nc2cc(Cl)c(Cl)cc2C(=O)Nc2nc(-c3ccccc3)cs2)cc1`, in assay [1], the outcome was inactive. The Potency in assay [2] is 5.26 µM (active); in assay [3], 1.37 µM (active).
Consider `O=S(=O)(Nc1nccs1)c1ccc(Nc2nc(-c3ccc(F)cc3)cs2)cc1`, for which, in assay [1], the call was inactive. For the same molecule, the Potency entry in assay [2] is “inactive”. The Potency in assay [3] was 3.06 µM (active) and 9.68 µM (active).
On to `O=C(Nc1nc(-c2ccccc2)cs1)c1ccncc1NS(=O)(=O)c1ccc(F)c(F)c1`, for which, in assay [1], the molecule was called inactive. The Potency result in assay [2] is “inactive”. The Potency in assay [3] was 2.17 µM (active).
As for `O=C(Nc1nc(-c2ccccc2)cs1)c1ccncc1NS(=O)(=O)c1cccc(Cl)c1`, the result in assay [1] was inactive. For the same molecule, the Potency entry in assay [2] is “inactive”. In assay [3], the Potency is 3.85 µM (active).
Turning to `Cc1ccc(S(=O)(=O)Nc2cnccc2C(=O)Nc2nc(-c3nc4ccccc4s3)cs2)cc1`, the molecule was called inactive in assay [1]. The Potency entry in assay [2] is “inactive”. For the same molecule, the Potency in assay [3] was 1.72 µM (active).
On to `Cc1ccc(-c2cc(C(=O)Nc3ccc(S(N)(=O)=O)cc3)c3cccc(C)c3n2)cc1C`, for which the call in assay [1] was inactive. Besides, the Potency result in assay [2] is “inactive”. Also, in assay [3], the Potency is 17.2 µM (active) and 6.85 µM (active).
